Data as given in PubChem BioAssay (NCI).
This is part of a sample that, as a whole, favours compounds with a hit. Of some 83,000 tested, about 20% had one in any assay.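 Testing used 96-well plates and a 48-hour single-concentration exposure. Example: -40 means 40% of the starting cells died.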 A number with no mark means an inactive call. Activity calls are given as the source filed them. How the source made its calls: active means growth percent below 10; inactive means the rest.

What was measured:
Assay in all cases: NCI-60 one-dose screen, 48 h (100 = growth as untreated, 0 = no growth, -100 = all killed)
SK-MEL-2 melanoma = conditions: 10 µM unless noted
EKVX NSCLC = conditions: 10 µM unless noted
SN12C renal = conditions: 10 µM unless noted
UO-31 renal = conditions: 10 µM unless noted
TK-10 renal = conditions: 10 µM unless noted
ACHN renal = conditions: 10 µM unless noted
CAKI-1 renal = conditions: 10 µM unless noted
A498 renal = conditions: 10 µM unless noted
CCRF-CEM leukemia = conditions: 10 µM unless noted
MOLT-4 leukemia = conditions: 10 µM unless noted
SR leukemia = conditions: 10 µM unless noted
RPMI-8226 leukemia = conditions: 10 µM unless noted
OVCAR-8 ovarian = conditions: 10 µM unless noted
OVCAR-5 ovarian = conditions: 10 µM unless noted
OVCAR-4 ovarian = conditions: 10 µM
SK-OV-3 ovarian = conditions: 10 µM unless noted
IGROV1 ovarian = conditions: 10 µM unless noted
OVCAR-3 ovarian = conditions: 10 µM unless noted
HS 578T breast = conditions: 10 µM unless noted
NCI/ADR-RES ovarian = conditions: 10 µM unless noted

Structure (SMILES) | growth (SK-MEL-2 melanoma) | growth (EKVX NSCLC) | growth (SN12C renal) | growth (UO-31 renal) | growth (TK-10 renal) | growth (ACHN renal) | growth (CAKI-1 renal) | growth (A498 renal) | growth (CCRF-CEM leukemia) | growth (MOLT-4 leukemia) | growth (SR leukemia) | growth (RPMI-8226 leukemia) | growth (OVCAR-8 ovarian) | growth (OVCAR-5 ovarian) | growth (OVCAR-4 ovarian) | growth (SK-OV-3 ovarian) | growth (IGROV1 ovarian) | growth (OVCAR-3 ovarian) | growth (HS 578T breast) | growth (NCI/ADR-RES ovarian)
COc1ccc(C(=O)CSc2nccc(Nc3ccc(C(=O)O)cc3)n2)cc1 | 103% | 103% | 99.3% | 82% | 103% | 101% | 97.7% | 106% | 105% | 106% | 91.4% | 109% | 94.8% | 103% | 108% | 99.1% | 91.8% | 100% | 84.4% | 103%
COc1ccc2c(c1)C(C)Cc1c(ncnc1-n1cnc3ccccc31)N2C (stereo not given) | 44% | 40.4% | 24.5% | 46.9% | 63.7% | 50.1% | 27.6% | -0.234% (active) | 9.22% (active) | 17.8% | 11.8% | 26.5% | 17.8% | 48.7% | 70% | 14.5% | 50.7% | 6% (active) | 31.6% | 11.3%
Cc1ccc(-c2cc(O)c(-c3ccc(C)cc3C)cc2O)c(C)c1 | 91.8% | 56.6% | 68.9% | 64.5% | 79.1% | 73.2% | 39.7% | 94.3% | 39.5% | 31.7% | 7.1% (active) | 37.2% | 47.7% | 96.9% | 41.2% | 82.7% | 86.9% | 67.8% | 87.9% | 52.2%
O=C(OCc1ccc2c(Cl)cc(Cl)c(O)c2n1)N1CCNCC1 | 59.1% | 33.1% | 32% | 15.3% | 52.1% | 14% | 27% | 24.3% | 26.1% | 33.5% | 14.5% | 44.2% | 28.7% | 55.5% | 23.4% | 40.9% | 34.8% | 33.8% | 53.4% | 9.22% (active)
CC1Cc2c(Cl)ncnc2N(C)c2ccc(O)cc21 (stereo not given) | 27% | 51.3% | 82.6% | 22.5% | 94.5% | 84.9% | 89.2% | 94.1% | 82.5% | 67.6% | 90.3% | 68.5% | 29.7% | 102% | 27% | 31.7% | 103% | 50.8% | 28.8% | 17.3%
CCN(CCO)CCC(=O)c1ccc([N+](=O)[O-])cc1 | 107% | 103% | 107% | 75% | 99.8% | 110% | 102% | 87% | 124% | 114% | 107% | 104% | 101% | 116% | 103% | 107% | 108% | 104% | 101% | 102%
O=C(CSc1nccc(Nc2ccc(S(=O)(=O)Nc3ccccn3)cc2)n1)c1ccc(Cl)cc1 | 97.8% | 101% | 90.7% | 71.3% | 109% | 89.8% | 83% | 115% | -44.8% (active) | 81.4% | 75.5% | 71.3% | 84.2% | 111% | 80.2% | 95.4% | 77.9% | 95.8% | 89.1% | 103%
Cc1ccc(S(=O)(=O)Oc2ccc(Br)cc2Br)cc1 | 75.4% | 83.3% | 95.2% | 88.9% | 94.9% | 95.6% | 65% | 74.3% | 47.7% | 47.5% | 22% | 73.3% | 95.1% | 89.5% | 72.4% | 79.4% | 73.3% | 86.9% | 87.7% | 62.3%
COc1ccc(C(=O)CCC(=O)O)cc1 | 102% | 78.7% | 89% | 71.7% | 105% | 100% | 98.4% | 104% | 48.6% | 86.2% | 99.7% | 87.3% | 71.4% | 88.3% | 64.8% | 115% | 96.8% | 79% | 105% | 83.6%
CCc1ccc(-c2ccc(COc3ccc(CC4SC(=O)NC4=O)cc3)cc2)cc1 (stereo not given) | 71.6% | 63% | 74.5% | 61.1% | 92.8% | 69.5% | 51% | 100% | 61.3% | 58.5% | 45.9% | 57.5% | 77.2% | 91.2% | 58.6% | 84.9% | 63.8% | 73.6% | 80.9% | 65.1%
O=C(NCCO)c1cccnc1 | 81.8% | 109% | 100% | 85.2% | 81% | 110% | 98.3% | 96.9% | 81.4% | 107% | 103% | 95.4% | 102% | 103% | 110% | 97.4% | 100% | 111% | 92.1% | 96.5%
COc1ccc(-c2cc(-c3ccc(Cl)cc3)nc(SCCCCCCC(=O)NO)n2)cc1 | 87.1% | 44.2% | 41.3% | 11.8% | 34.7% | 16.1% | 4.58% (active) | 52% | 3.36% (active) | 9.33% (active) | 4.61% (active) | 26.5% | 21.1% | 34.1% | 56.5% | 20.1% | 11.1% | 39% | 55.5% | 2.26% (active)
Cn1cc(-c2noc(-c3cn(C)c4ncc(F)cc34)n2)c2cc(Br)ccc21 | 103% | 58.4% | 60.2% | 79.8% | 46.5% | 40.3% | 53.5% | 91.9% | 80.8% | 71.1% | 37.1% | 87.9% | 55.2% | 64.4% | -40.3% (active) | 84.4% | 73.3% | 38.5% | 58.7% | 61.5%
O=C(CCNCc1ccccc1)c1ccccc1 | 108% | 104% | 109% | 95.9% | 113% | 107% | 100% | 112% | 116% | 109% | 109% | 105% | 112% | 103% | 119% | 109% | 114% | 102% | 110% | 105%
CN(Cc1cccc(C(F)(F)F)c1)C(=O)[C@@H](CC(=O)N1CCC(N2CCCCC2)CC1)N1C(=O)[C@@H](N2C(=O)OC[C@@H]2c2ccccc2)[C@H]1/C=C/c1ccccc1 | 100% | 89.9% | 82.6% | 83.4% | 93.6% | 100% | 91.9% | 63% | 90.6% | 58.3% | 54.3% | 66.9% | 93.2% | 104% | 74.2% | 86.2% | 89.6% | 92.9% | 61% | 99.2%
